Assay results reported in publication PMC7862700, “An all-to-all approach to the identification of sequence-specific readers for epigenetic DNA modifications on cytosine”.

Columns and labels:
Assay in all cases: DAPPL (digital affinity profiling via proximity ligation, sequencing); 10 mM Tris-HCl pH 7.5, 50 mM NaCl, 1 mM DTT, 4% glycerol, room temperature, 30 min; GST-TFs on glutathione beads, 16-mer random dsDNA library, 0.1% formaldehyde crosslink after washing; high values mean tight binding
Conditions in all cases: protein: recombinant; tags: N-terminal GST; dsDNA, one strand shown
FLI1 = target: T1, FLI1 (Homo sapiens, UniProt Q01543 1-452)
T1 sequence: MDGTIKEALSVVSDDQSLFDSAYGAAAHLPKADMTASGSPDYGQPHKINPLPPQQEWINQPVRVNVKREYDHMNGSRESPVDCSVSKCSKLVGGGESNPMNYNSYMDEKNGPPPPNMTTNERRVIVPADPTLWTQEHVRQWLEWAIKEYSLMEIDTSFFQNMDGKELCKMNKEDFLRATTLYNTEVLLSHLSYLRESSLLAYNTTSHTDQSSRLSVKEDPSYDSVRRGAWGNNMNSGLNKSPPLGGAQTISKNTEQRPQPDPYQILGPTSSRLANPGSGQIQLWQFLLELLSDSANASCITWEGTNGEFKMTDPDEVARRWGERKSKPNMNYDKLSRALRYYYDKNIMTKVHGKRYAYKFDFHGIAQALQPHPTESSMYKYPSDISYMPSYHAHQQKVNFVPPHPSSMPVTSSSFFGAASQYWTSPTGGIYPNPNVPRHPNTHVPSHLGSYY
Summary of the method: (§1)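 After expression in yeast as GST fusions, human transcription factors were bound to glutathione beads, DNA-barcoded and mixed with a tag-only sample. The pools were incubated with 200 nmole of a 16-mer random double-stranded DNA library in Tris/NaCl/DTT/glycerol buffer (30 min, room temperature), washed and crosslinked with 0.1% formaldehyde. Proximity ligation with BsaI/T4 ligase ran for 1 h at 37 °C, before PCR amplification and sequencing on an Illumina NextSeq500. Binding signal is a hexamer's read frequency for a factor divided by its frequency for the tag-only sample.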

ELK1 = target: T2, ELK1 (Homo sapiens, UniProt P19419 1-428)
T2 sequence: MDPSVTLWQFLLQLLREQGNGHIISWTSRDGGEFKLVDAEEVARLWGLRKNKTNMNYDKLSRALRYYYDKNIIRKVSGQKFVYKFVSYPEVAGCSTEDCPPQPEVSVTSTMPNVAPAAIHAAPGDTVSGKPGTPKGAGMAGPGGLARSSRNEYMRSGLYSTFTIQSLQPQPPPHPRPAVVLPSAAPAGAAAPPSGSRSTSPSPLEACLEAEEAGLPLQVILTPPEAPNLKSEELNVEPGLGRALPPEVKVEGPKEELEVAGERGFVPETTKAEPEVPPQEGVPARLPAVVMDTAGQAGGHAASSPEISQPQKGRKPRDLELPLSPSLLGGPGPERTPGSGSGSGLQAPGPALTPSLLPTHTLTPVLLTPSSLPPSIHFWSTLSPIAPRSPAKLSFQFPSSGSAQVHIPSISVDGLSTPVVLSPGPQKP
Summary of the method: as §1

GABPA = target: T3, GABPA (Homo sapiens, UniProt Q06546 1-454)
T3 sequence: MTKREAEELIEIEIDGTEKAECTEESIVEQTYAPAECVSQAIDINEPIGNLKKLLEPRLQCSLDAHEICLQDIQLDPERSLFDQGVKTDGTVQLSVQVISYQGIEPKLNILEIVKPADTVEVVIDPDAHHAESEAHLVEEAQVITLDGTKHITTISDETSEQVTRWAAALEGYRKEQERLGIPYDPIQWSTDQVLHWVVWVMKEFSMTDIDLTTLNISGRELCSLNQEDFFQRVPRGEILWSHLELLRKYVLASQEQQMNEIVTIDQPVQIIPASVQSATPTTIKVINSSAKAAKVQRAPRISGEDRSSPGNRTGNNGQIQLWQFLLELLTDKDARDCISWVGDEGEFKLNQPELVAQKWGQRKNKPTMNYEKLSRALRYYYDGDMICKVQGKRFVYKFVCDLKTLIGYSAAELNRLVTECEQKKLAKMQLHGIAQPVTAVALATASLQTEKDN
Summary of the method: as §1

ERG = target: T4, ERG (Homo sapiens, UniProt P11308 1-479)
T4 sequence: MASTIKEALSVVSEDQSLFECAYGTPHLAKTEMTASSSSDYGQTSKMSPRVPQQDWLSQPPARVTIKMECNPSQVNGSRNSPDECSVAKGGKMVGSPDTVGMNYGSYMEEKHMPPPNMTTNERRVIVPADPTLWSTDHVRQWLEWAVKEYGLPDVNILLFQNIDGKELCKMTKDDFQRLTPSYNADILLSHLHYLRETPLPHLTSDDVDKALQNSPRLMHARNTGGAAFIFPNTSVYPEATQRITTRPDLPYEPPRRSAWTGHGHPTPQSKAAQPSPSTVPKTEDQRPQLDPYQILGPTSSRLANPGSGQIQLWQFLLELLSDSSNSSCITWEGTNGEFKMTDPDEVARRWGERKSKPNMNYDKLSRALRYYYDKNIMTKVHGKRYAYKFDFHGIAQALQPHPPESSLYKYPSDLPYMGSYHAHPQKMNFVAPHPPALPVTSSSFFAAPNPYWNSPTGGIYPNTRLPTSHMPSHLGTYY
Summary of the method: as §1

ELF1 = ELF1 (Homo sapiens, UniProt P32519 1-619)
ELF1, sequence (P32519 whole entry): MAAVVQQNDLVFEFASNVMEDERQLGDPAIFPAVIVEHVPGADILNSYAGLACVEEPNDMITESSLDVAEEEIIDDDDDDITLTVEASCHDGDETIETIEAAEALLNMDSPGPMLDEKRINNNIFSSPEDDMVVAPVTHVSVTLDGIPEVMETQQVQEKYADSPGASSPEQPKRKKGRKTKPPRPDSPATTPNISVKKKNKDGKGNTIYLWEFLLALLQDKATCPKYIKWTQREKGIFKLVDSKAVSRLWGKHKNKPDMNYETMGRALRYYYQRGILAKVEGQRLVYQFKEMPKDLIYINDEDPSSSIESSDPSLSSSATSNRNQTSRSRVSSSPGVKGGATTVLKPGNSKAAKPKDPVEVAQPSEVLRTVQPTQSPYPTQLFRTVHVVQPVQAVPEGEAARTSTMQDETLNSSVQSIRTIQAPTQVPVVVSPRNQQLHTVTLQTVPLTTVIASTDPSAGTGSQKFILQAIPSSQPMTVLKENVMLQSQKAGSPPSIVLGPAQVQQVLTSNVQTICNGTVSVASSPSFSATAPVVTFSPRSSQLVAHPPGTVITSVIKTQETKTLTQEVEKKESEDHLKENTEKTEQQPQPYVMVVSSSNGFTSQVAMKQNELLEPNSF
Summary of the method: as §1

EHF = target: T5, EHF (Homo sapiens, UniProt Q9NZC4 1-300)
T5 sequence: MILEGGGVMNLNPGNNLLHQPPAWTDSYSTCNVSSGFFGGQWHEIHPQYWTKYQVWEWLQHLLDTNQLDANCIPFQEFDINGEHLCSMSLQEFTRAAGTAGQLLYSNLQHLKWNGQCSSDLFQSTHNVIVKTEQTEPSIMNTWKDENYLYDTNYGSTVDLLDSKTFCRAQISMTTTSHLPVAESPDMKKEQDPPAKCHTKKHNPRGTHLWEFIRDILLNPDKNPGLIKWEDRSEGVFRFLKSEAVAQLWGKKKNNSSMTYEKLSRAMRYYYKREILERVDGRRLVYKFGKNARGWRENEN
Summary of the method: as §1

SPI1 = SPI1 (Homo sapiens, UniProt P17947 1-270)
Summary of the method: as §1

SPIB = SPIB (Homo sapiens, UniProt Q01892 1-262)
SPIB, sequence (Q01892 whole entry): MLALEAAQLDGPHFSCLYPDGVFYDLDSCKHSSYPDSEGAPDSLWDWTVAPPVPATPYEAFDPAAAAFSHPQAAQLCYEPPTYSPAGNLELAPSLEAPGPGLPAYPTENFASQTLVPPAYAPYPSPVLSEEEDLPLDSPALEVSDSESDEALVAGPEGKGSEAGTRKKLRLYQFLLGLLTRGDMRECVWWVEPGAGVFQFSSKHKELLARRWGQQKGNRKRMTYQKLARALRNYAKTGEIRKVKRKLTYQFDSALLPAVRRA
Summary of the method: as §1

ELK3 = target: T6, ELK3 (Homo sapiens, UniProt P41970 1-407)
T6 sequence: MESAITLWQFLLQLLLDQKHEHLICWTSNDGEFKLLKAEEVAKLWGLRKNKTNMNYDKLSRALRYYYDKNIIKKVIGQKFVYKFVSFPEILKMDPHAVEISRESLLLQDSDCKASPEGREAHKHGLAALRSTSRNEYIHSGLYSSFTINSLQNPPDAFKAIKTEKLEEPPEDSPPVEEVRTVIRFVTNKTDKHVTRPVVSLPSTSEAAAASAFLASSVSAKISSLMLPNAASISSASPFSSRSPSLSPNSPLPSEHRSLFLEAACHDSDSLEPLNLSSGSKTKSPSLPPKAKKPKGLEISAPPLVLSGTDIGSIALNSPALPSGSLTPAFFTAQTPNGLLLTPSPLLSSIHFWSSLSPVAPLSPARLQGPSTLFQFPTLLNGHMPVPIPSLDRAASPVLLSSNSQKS
Summary of the method: as §1

Sequence | binding signal (FLI1) | binding signal (ELK1) | binding signal (GABPA) | binding signal (ERG) | binding signal (ELF1) | binding signal (EHF) | binding signal (SPI1) | binding signal (SPIB) | binding signal (ELK3)
AATTAG | 1.18 fold enrichment (6-mer frequency, TF over GST control) | 1.09 fold enrichment (6-mer frequency, TF over GST control) | 1.13 fold enrichment (6-mer frequency, TF over GST control) | 1.11 fold enrichment (6-mer frequency, TF over GST control) | 1.12 fold enrichment (6-mer frequency, TF over GST control) | 1.06 fold enrichment (6-mer frequency, TF over GST control) | 1.1 fold enrichment (6-mer frequency, TF over GST control) | 1.11 fold enrichment (6-mer frequency, TF over GST control) | 1.09 fold enrichment (6-mer frequency, TF over GST control)
CTACGA | 1.16 fold enrichment (6-mer frequency, TF over GST control) | 1.24 fold enrichment (6-mer frequency, TF over GST control) | 1.29 fold enrichment (6-mer frequency, TF over GST control) | 1.2 fold enrichment (6-mer frequency, TF over GST control) | 1.27 fold enrichment (6-mer frequency, TF over GST control) | 1.25 fold enrichment (6-mer frequency, TF over GST control) | 1.14 fold enrichment (6-mer frequency, TF over GST control) | 1.23 fold enrichment (6-mer frequency, TF over GST control) | 1.33 fold enrichment (6-mer frequency, TF over GST control)
TGGTCT | 1.56 fold enrichment (6-mer frequency, TF over GST control) | 1.69 fold enrichment (6-mer frequency, TF over GST control) | 1.47 fold enrichment (6-mer frequency, TF over GST control) | 1.49 fold enrichment (6-mer frequency, TF over GST control) | 1.49 fold enrichment (6-mer frequency, TF over GST control) | 1.66 fold enrichment (6-mer frequency, TF over GST control) | 1.58 fold enrichment (6-mer frequency, TF over GST control) | 1.76 fold enrichment (6-mer frequency, TF over GST control) | 1.65 fold enrichment (6-mer frequency, TF over GST control)
CTCTCT | 1.77 fold enrichment (6-mer frequency, TF over GST control) | 1.78 fold enrichment (6-mer frequency, TF over GST control) | 1.56 fold enrichment (6-mer frequency, TF over GST control) | 1.62 fold enrichment (6-mer frequency, TF over GST control) | 1.76 fold enrichment (6-mer frequency, TF over GST control) | 1.66 fold enrichment (6-mer frequency, TF over GST control) | 1.53 fold enrichment (6-mer frequency, TF over GST control) | 1.56 fold enrichment (6-mer frequency, TF over GST control) | 1.49 fold enrichment (6-mer frequency, TF over GST control)
CGATTT | 1.23 fold enrichment (6-mer frequency, TF over GST control) | 1.08 fold enrichment (6-mer frequency, TF over GST control) | 1.08 fold enrichment (6-mer frequency, TF over GST control) | 1.17 fold enrichment (6-mer frequency, TF over GST control) | 1.09 fold enrichment (6-mer frequency, TF over GST control) | 1.26 fold enrichment (6-mer frequency, TF over GST control) | 1.09 fold enrichment (6-mer frequency, TF over GST control) | 1.1 fold enrichment (6-mer frequency, TF over GST control) | 1.04 fold enrichment (6-mer frequency, TF over GST control)
AGCTTT | 1.21 fold enrichment (6-mer frequency, TF over GST control) | 1.2 fold enrichment (6-mer frequency, TF over GST control) | 1.13 fold enrichment (6-mer frequency, TF over GST control) | 1.12 fold enrichment (6-mer frequency, TF over GST control) | 1.2 fold enrichment (6-mer frequency, TF over GST control) | 1.11 fold enrichment (6-mer frequency, TF over GST control) | 1.16 fold enrichment (6-mer frequency, TF over GST control) | 1.04 fold enrichment (6-mer frequency, TF over GST control) | 1.13 fold enrichment (6-mer frequency, TF over GST control)
AAAAAT | 1.28 fold enrichment (6-mer frequency, TF over GST control) | 1.24 fold enrichment (6-mer frequency, TF over GST control) | 1.31 fold enrichment (6-mer frequency, TF over GST control) | 1.26 fold enrichment (6-mer frequency, TF over GST control) | 1.31 fold enrichment (6-mer frequency, TF over GST control) | 1.37 fold enrichment (6-mer frequency, TF over GST control) | 1.29 fold enrichment (6-mer frequency, TF over GST control) | 1.43 fold enrichment (6-mer frequency, TF over GST control) | 1.39 fold enrichment (6-mer frequency, TF over GST control)
CTTCGG | 1.48 fold enrichment (6-mer frequency, TF over GST control) | 1.46 fold enrichment (6-mer frequency, TF over GST control) | 1.58 fold enrichment (6-mer frequency, TF over GST control) | 1.35 fold enrichment (6-mer frequency, TF over GST control) | 1.39 fold enrichment (6-mer frequency, TF over GST control) | 1.24 fold enrichment (6-mer frequency, TF over GST control) | 1.37 fold enrichment (6-mer frequency, TF over GST control) | 1.46 fold enrichment (6-mer frequency, TF over GST control) | 1.38 fold enrichment (6-mer frequency, TF over GST control)
